Results on 103 molecules are retold here after ChEMBL document CHEMBL3988442, “University of Dundee, Small-Polar-MMV Screening Library” (2021).

Out of some 48,000 compounds screened, about 13,000 (27%) showed an effect of 50% or more. This is one part of the list.

The experiment deals with Wolbachia pipientis. Put plainly: Anti-Wolbachia Cell-Based Screen. The class given is functional. Also on record: scale not given: in the data most compounds retested in dose-response had high values. To be noted: 5 µM.
On to `Cc1cccn2c(=O)cc(CN3CCCC3Cn3cncn3)nc12` (stereo not drawn), for which the “Percent Effect” value is reported as 14.6%.
As for `Cc1nc(C)c(C(=O)NCCNC(=O)c2ccc(F)cc2F)s1`, the “Percent Effect” value is listed as 5.73%.
With `COC(=O)CNC(=O)C(C)Oc1ccccc1C(F)(F)F` (stereo not drawn) the figure was -20.43%; with `COc1ccc(N2CCN(CC[C@H](O)c3ccccc3)CC2=O)cc1`, -22.52%; with `CC(C)CNC(=O)CN1C=Nc2ccccc2S1(=O)=O`, -1.925%.
As to `CCn1ccc(C(=O)N2CCOC(c3nc(-c4cccs4)no3)C2)n1` (stereo not drawn), the “Percent Effect” value was 106.6%.
With `N#Cc1ccc(S(=O)(=O)NC(=O)c2ccc3c(c2)COC3)cc1` the figure was -13.21%; with `CC(C)CCN1CCCC(Cn2cc(CCO)nn2)C1` (stereo not drawn), -4.048%.
With `O=C(CCNc1ncccn1)NCc1csc(Br)c1` the figure was 22.34%.
Under `COc1c(C)cnc(CN2CCCCC2Cn2nc(C)nc2C)c1C` (stereo not drawn) stands 6.225%; under `CC(C)Oc1ncnc2c1CCN(Cc1ccco1)CC2.O=C(O)C(F)(F)F`, 2.851%.
Take `COCC(c1cccc(C(F)(F)F)c1)N(C)C(=O)c1ccncc1` (stereo not drawn): the “Percent Effect” value is -9.987%.
Take `COc1cccc2c1OCC(CNC(=O)Cc1c(C)nc(N)nc1C)C2` (stereo not drawn): the “Percent Effect” value is reported as -7.382%.
With `CCOCC(O)CN1CCN(C(=O)CC(C)(C)C)CC1` (stereo not drawn) the figure was 2.808%; with `CN(C)c1ncccc1CNS(=O)(=O)c1c(F)cccc1F`, 108%; with `Cc1cccc(S(=O)(=O)NCC(C)(C)CC(C)O)c1C#N` (stereo not drawn), -19.79%.
With `Cc1cnc(N(C)CCCc2cnn(C)c2)nc1N(C)C` the figure was 116.9%; with `CCN(CC)Cc1ccccc1NC(=O)N(C)Cc1ccccc1O`, -1.773%.
Under `O=S(=O)(Nc1cnc(N2CCCC2)nc1)c1ccc(F)cc1F` stands 5.953%; under `Cc1nnsc1C(=O)NCc1cccnc1N(C)C`, -2.409%; under `CCCOC1CCCN(C(=O)Cn2cccc(C(F)(F)F)c2=O)C1` (stereo not drawn), -4.197%.
For `Cc1cc(C)n(-c2ccc(N3CCC4(CC3)OCCO4)nc2)n1`, the “Percent Effect” value is listed as 6.34%.
With `CS(=O)(=O)c1ccc(-c2cc(O)cc(CCC3CCCCN3)c2)cc1` (stereo not drawn) the figure was -20.81%; with `Cc1ccc(N2CCCN(C(=O)c3cccc4c3ccn4C)CC2)nn1`, -26.18%.
Under `CCCc1nc(C)cc(N2CCNC(C(=O)NCc3cccnc3)C2)n1` (stereo not drawn) stands 0.7849%.
Under `O=C(CN1CCCCC1C1OCCO1)Nc1ccc(F)c(F)c1` (stereo not drawn) stands -7.301%.
As to `COc1cccc(CN2CC(O)CN(S(C)(=O)=O)CC2=O)c1OC` (stereo not drawn), the “Percent Effect” value is given as 96.57%.
With `CC(C)N(C)Cc1ncn2c1CN(C(=O)C1CCCO1)CCC2` (stereo not drawn) the figure was 102%; with `O=C(CCn1cncn1)N1C[C@H]2CC[C@@H]1CN(Cc1ccncc1)C2`, 5.769%; with `O=C(c1ccc2[nH]ccc2c1)N1CCCSCC1CN1CCCC1` (stereo not drawn), 105.2%.
Under `CCn1nc2c(cc1=O)CN(CC(=O)Nc1cc(C)no1)CC2` stands -6.307%; under `CCn1cc(C(=O)n2nc(C)cc2C)c(S(=O)(=O)N2CCCCC2)n1`, -19.19%; under `CN(Cc1c(F)cccc1Cl)C(=O)CN(C)C1CCc2ccccc21` (stereo not drawn), -6.423%.
With `COC(=O)C(CNC(=O)Nc1nncs1)Cc1ccc(O)cc1` (stereo not drawn) the figure was -7.051%.
With `COc1ncc(NS(=O)(=O)c2ccc(F)c(F)c2)c(OC)n1`, the “Percent Effect” value is -5.769%.
As for `CCN1CCN(C(=O)c2ccc3c(c2)CCCN3)[C@H]2CS(=O)(=O)C[C@H]21`, the “Percent Effect” value was -2.171%.
For the molecule `COc1ccc(CN2CCN(S(=O)(=O)c3cc(C(=O)O)cs3)CC2)cc1`, the “Percent Effect” value worked out at 1.54%.
With `COc1ccc2[nH]c(C(=O)NCC3(N)CCCC3)cc2c1` the figure was 112.8%; with `CCC(=O)Nc1ccccc1Sc1nc(Br)nn1C`, 107.5%; with `Cc1nc(CN2Cc3nccn3CC(COCC3CC3)C2)cs1.O=C(O)C(F)(F)F` (stereo not drawn), -7.932%.
`Cc1nn(C)c2c(N3CCN(C(=O)NC4CCCCC4)CC3)ncnc12`: the “Percent Effect” value is listed as 8.343%.
With `CCc1ccc(CCC(=O)N2CCOCC2c2ncon2)cc1` (stereo not drawn) the figure was 5.794%; with `COC(C(=O)NCc1c(C)nc2cc(=O)[nH]n2c1C)c1ccccc1` (stereo not drawn), -2.131%; with `CCc1ccc(C(=O)N2CCN(CCS(C)(=O)=O)CC2)o1`, -5.31%.
With `N#Cc1cccc(C(=O)N2C[C@H](CO)C[C@H](CN3CCCC3)C2)c1` the figure was -1.985%; with `COc1cccc(-c2nc(C)c(C(=O)NC(CO)CCSC)s2)c1` (stereo not drawn), -11.86%.
Under `Cc1cc(C)n2c(CCCNS(=O)(=O)c3ccccc3)nnc2n1` stands 105.2%; under `Cc1ccnn1-c1ccc(C(=O)N2CCCC(n3ccnc3)C2)cc1` (stereo not drawn), 116.9%.
As to `O=C(COC1CCCCC1)Nc1ccn(Cc2cccnc2)n1`, the “Percent Effect” value is recorded as 3.333%.
With `CC(c1ccccc1F)N(CC(N)=O)C1CC1` (stereo not drawn) the figure was 1.619%; with `CC(C)CNC(=O)N1CC[C@@H]2CN(Cc3cccnc3)S(=O)(=O)[C@@H]2CC1.O=C(O)C(F)(F)F`, 96.93%; with `CCOCc1cncc2c1CCN(C(=O)c1cccc(C#N)c1)C2`, 8.725%.
Under `O=C(c1cc(Cl)ccc1F)N1CCCC1Cn1cccn1` (stereo not drawn) stands 101.1%; under `CNS(=O)(=O)CC(=O)N(Cc1c(F)cccc1F)C1CCCC1`, -5.167%.
On to `COc1ccc(CN2CCCC2)cc1Oc1ccc(NC(C)=O)cc1`, for which the “Percent Effect” value is recorded as -0.1715%.
Turning to `CC(C)N(C)CCNC(=O)NCc1ccccc1-n1cccn1`, the “Percent Effect” value is -1.809%.
Regarding `CN(CCc1ccccc1)Cc1cc(C(=O)N2CCSCC2)no1`, the “Percent Effect” value is on record as -17.09%.
`O=C(NCc1ccncc1)N1CCSCC1c1ccc(Cl)cc1` (stereo not drawn): the “Percent Effect” value is reported as -11.62%.
With `O=C(c1cn(CCN2CCCCC2)nn1)N1CCCCO1` the figure was -10.33%; with `NC(=O)C1CN(c2ncnc3c2Cc2ccccc2OC3)CCO1` (stereo not drawn), -2.361%; with `CC(=O)N1CCN(CCNS(=O)(=O)c2cc(F)cc(F)c2)CC1`, 102.1%.
With `Cn1cc(CN2C[C@H]3CCC[C@@H](CNc4nccn4C)[C@H]3C2)cn1.O=C(O)C(F)(F)F` the figure was -10.56%; with `COCCOc1ncccc1C(=O)N1CCCC1Cn1cc(C)cn1` (stereo not drawn), 71.82%; with `CS(=O)(=O)NCCNc1ncnc2cccc(F)c12`, 8.452%.
Turning to `Cc1csc2c(N3CCC(NCCc4ccnn4C)CC3)ncnc12`, the “Percent Effect” value is reported as 1.51%.
Under `O=C(NCc1ccccn1)[C@@H]1CC[C@@H]2[C@@H](CCN2c2ncc(F)cn2)O1.O=C(O)C(F)(F)F.O=C(O)C(F)(F)F` stands 7.451%; under `CCc1cnc(N)nc1NCCCn1cc(Cl)cn1`, 12.08%; under `O=C1CO[C@H]2CN(S(=O)(=O)c3ccccc3)C[C@H]2N1CC1CCCCC1`, -1.242%.
With `CC(=O)N1CCC(c2nnc3ccc(C(=O)NC(C)C)cn23)C1` (stereo not drawn) the figure was 15.69%; with `Cc1nnc2n1CCN(CC(=O)Nc1cc(C(C)C)no1)C2`, 1.962%; with `CCC(NC1CSCCSC1)c1ccc(S(C)(=O)=O)cc1` (stereo not drawn), 107.2%.
With `CN(C)CCNC(=O)CC1CCN(c2cccnn2)CC1` the figure was 87.97%; with `CNC(=O)c1c(C)cccc1NCc1noc(C2CC2)n1`, -16.59%.
Turning to `CS(=O)(=O)c1snnc1C1CCN(Cc2cccnc2)CC1`, the “Percent Effect” value is listed as 133.5%.
Turning to `COC(=O)c1sccc1S(=O)(=O)NCC1(O)CCOc2ccccc21` (stereo not drawn), the “Percent Effect” value is reported as -4.679%.
With `Cc1cnc(N2CCOC3(CCCN(C(=O)C(C)C)C3)C2)nc1` (stereo not drawn) the figure was -6.845%; with `CCN(CC)S(=O)(=O)c1cccc(C(=O)N(C)Cc2ccsc2)c1`, 98.21%.
For the molecule `CCc1cc(NCCc2cccnc2)n2nc(C)c(C)c2n1`, the “Percent Effect” value is listed as 15.8%.
Under `Cc1ccc(C)c(OC2CCN(C(=O)c3ccc(C)[nH]c3=O)CC2)c1` stands -1.4%.
Under `O=C(O)C1(Oc2ccc(Cl)cc2)CCN(C2CCOCC2)CC1` stands 109.8%; under `Cc1cncnc1C1CCN(CC(N)=O)CC1`, 132.7%.
With `O=C(NCCNc1ncccn1)NCc1cccc(OC(F)F)c1` the figure was -1.067%; with `O=C(NCc1nnc2n1CCC2)N(Cc1ccc(F)cc1)C1CC1`, -6.428%; with `CC(C)C(=O)NS(=O)(=O)CCc1ccccc1`, -1.365%.
With `Cc1noc(CS(=O)(=O)c2cc(F)ccc2F)n1`, the “Percent Effect” value is 2.12%.
Under `CCN(C)c1ccc(C(=O)N(CCOC)Cc2ccccn2)cc1` stands -4.982%; under `CC(=O)Nc1nc(-c2ccccc2)c[nH]1`, -21.73%.
Consider `COc1cc(N2CCC3(CC2)OCC(=O)NC3C)ncn1` (stereo not drawn), for which the “Percent Effect” value is given as 115.6%.
Under `CC(=O)N1N=C(c2ccccc2)OC1C(=O)NCCc1cccc(Cl)c1` (stereo not drawn) stands 1.222%; under `Cn1cccc1CN1CCc2ncnc(-c3cccnc3)c2CC1`, 88.44%.
Under `CN(C)CC1CSCCCN1S(=O)(=O)c1ccc(C(F)(F)F)cc1` (stereo not drawn) stands 1.872%; under `Cc1cc(CN2CCC(CNC(=O)C3(c4ccccc4)CC3)C2)[nH]n1` (stereo not drawn), -1.817%; under `N[C@@H]1CC[C@H](C(=O)NCc2ccc3nonc3c2)C1`, -14.66%.
With `Cc1cnn(CCNCc2cccnc2)c1` the figure was -0.61%; with `Cc1ncsc1CCN(C)C(=O)CN1CCCCCC1=O`, -1.63%.
`COCCC(=O)NCCCOC1CCCc2ccccc21` (stereo not drawn): the “Percent Effect” value stood at 3.193%.
With `CCN(C)CC1CCN(C(=O)Nc2ccc(-c3csnn3)cc2)C1` (stereo not drawn) the figure was -9.21%.
Regarding `CC(=O)N1N=C(c2ccccc2)OC1C(=O)NCCc1ccc(Cl)cc1` (stereo not drawn), the “Percent Effect” value came to 146.7%.
On to `COc1cc(-c2cc(N)ncn2)cc(OC)c1OC`, for which the “Percent Effect” value came out at 113.5%.
Under `CN1CC2(CCN(Cc3cccc(C#N)c3)CC2)CC1=O` stands 2.767%.
Under `OCC1(CCOc2ccccc2)CCN(c2ccc(Cl)cn2)CC1` stands -3.583%.
As for `COc1ccc(S(=O)(=O)N2C[C@H](OC)[C@]3(CCCO3)C2)cc1`, the “Percent Effect” value stood at 124.9%.
With `CCOCCCn1c(NC(=O)c2cc(C)on2)nc2ccccc21` the figure was 95.91%.
